Assay results as given in PubChem BioAssay (NCATS).
Results filed as inconclusive are left out. Active and inactive are the calls of the source. Unless noted, the call rests on the fitted dose curve; in most records, active means well fitted curve in the direction sought with a large enough effect; inconclusive means small, poorly fitted or top-dose-only effect, or another doubt; inactive means no such curve, though single readings can be large; an effect the other way counts as inactive or inconclusive.

How the values were obtained:
[1] = biological target: Lysosomal acid glucosylceramidase (Homo sapiens) (UniProt P04062); assay: Glucocerebrosidase-p2 (AID 348; in the data active means potency below about 10 µM; further: potency means the concentration at half of the fitted maximal effect); settings: purified GBA, blue fluorogenic substrate, 40 min
Sequence of Lysosomal acid glucosylceramidase (Homo sapiens) (P04062 whole entry, looked up): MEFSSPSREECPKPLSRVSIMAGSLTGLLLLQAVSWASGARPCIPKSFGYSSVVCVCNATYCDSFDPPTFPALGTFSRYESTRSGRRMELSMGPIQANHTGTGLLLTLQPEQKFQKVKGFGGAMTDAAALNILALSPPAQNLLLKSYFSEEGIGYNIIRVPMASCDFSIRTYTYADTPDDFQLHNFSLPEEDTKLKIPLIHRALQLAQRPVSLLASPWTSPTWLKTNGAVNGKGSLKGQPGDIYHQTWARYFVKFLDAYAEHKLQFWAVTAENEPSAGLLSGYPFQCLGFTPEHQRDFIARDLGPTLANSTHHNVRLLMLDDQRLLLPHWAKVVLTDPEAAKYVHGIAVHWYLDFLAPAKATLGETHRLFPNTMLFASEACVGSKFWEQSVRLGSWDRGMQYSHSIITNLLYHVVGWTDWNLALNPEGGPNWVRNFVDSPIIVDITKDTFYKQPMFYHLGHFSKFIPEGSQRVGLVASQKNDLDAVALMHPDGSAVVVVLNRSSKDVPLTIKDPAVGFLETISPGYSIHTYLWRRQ
Procedure, shortened: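 Normal human glucocerebrosidase (0.2 nM) with blue fluorogenic substrate (80 uM final) in citrate/phosphate pH 5.9 with 10mM sodium taurocholate, 0.01% tween-20; 40 min RT, NaOH/glycine stop; fluorescence Ex 365/Em 440; AC50 from a titration from 0.6 nM upwards.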

[2] = AP1 Signaling Pathway (AID 357; active means well fitted curve in either direction with a large enough effect, not every such curve was filed as active;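 further: ME-180 reporter cells stimulated with EGF at its EC50 level; on the % scale 0 is the no-effect control and ±100 the full control effect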); settings: ME-180 AP-1-bla reporter, EGF-induced, beta-lactamase ratio, 5 h; at 7.69 µM (top of the series) unless noted
Procedure, shortened: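 Read-out was the 460nm/530nm emission ratio (excitation 405nm) after CCF4 loading for 2.5 hours at room temperature. Cells carried an AP-1-driven beta-lactamase reporter, were stimulated with EC50 EGF plus compound for 5 hours, and AC50 values came from titrations.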

[3] = biological target: Cytochrome P450 1A2 (Homo sapiens) (UniProt P05177); assay: p450-cyp1a2 (AID 410; calls by dose curve; further: potency means the concentration at half of the fitted maximal effect); settings: recombinant CYP1A2, luciferin-ME demethylation, luminescence; series mostly up to 57 µM
Sequence of Cytochrome P450 1A2 (Homo sapiens) (P05177 whole entry, looked up): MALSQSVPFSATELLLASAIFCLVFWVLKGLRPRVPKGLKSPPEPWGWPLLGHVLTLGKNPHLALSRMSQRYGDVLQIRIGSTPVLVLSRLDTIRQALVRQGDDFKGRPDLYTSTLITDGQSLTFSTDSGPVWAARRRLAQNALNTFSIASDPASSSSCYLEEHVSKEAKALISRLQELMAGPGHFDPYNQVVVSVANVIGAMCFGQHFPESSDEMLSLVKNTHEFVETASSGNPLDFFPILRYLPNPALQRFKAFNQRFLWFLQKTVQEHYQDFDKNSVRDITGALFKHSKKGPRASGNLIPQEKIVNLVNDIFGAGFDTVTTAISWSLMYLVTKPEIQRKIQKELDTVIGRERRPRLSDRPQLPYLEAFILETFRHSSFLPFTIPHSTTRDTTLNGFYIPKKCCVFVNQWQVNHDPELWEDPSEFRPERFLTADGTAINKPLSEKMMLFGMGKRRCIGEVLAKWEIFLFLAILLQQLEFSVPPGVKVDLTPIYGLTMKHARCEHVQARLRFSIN
Procedure, shortened: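 Read-out is luminescence from luciferin produced by CYP1A2 demethylation of Luciferin-ME (100uM, at Km). Detection reagent stopped the 60 min NADPH-dependent reaction; signals were normalized to 57 uM furafylline.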

[4] = NFAT Signaling Pathway (AID 444; active means well fitted curve in either direction with a large enough effect, not every such curve was filed as active;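 further: carbachol stimulus at about its EC50 of 1 µM final; on the % scale 0 is the no-effect control and ±100 the full control effect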); settings: Jurkat NFAT-bla M1, carbachol, beta-lactamase ratio, 5 h; at 7.69 µM (top of the series) unless noted
Procedure, shortened: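 Read-out: CCF4 FRET ratio (460 nm/530 nm) after 1 h RT dye loading, used for %activity and AC50 from titration series. Cells: Jurkat NFAT-β-lactamase/M1 line, treated with compound plus 1 uM carbachol for 5 h, 37 °C.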

[5] = Stat Signaling Pathway (AID 446; active means well fitted curve in either direction with a large enough effect, not every such curve was filed as active;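 further: ME-180 cervical cancer cells given 40 pM IL-6 alongside compound; SIE-controlled beta-lactamase reporter measured as 460/530 nm FRET emission ratio; on the % scale 0 is the no-effect control and ±100 the full control effect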); settings: ME-180 SIE beta-lactamase reporter, IL-6 stimulated, 5 h; at 7.69 µM (top of the series) unless noted
Procedure, shortened: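 Compound effects on IL-6-induced STAT reporter activity were measured in ME-180 cells. After overnight culture, cells were co-treated with 40 pM IL-6 for 5 hrs before beta-lactamase substrate loading at room temperature.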

[6] = biological target: Glucocorticoid receptor (Homo sapiens) (UniProt P04150); assay: GR-GFP Redistribution (AID 450;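 active means compounds whose dose series gives a full or clear partial fitted curve of increased nuclear translocation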; further: potency means the concentration at half of the fitted maximal effect); settings: U2OS GR-GFP nuclear translocation, laser cytometry, 2 h
Sequence of Glucocorticoid receptor (Homo sapiens) (P04150 whole entry, looked up, the tested form may be a part): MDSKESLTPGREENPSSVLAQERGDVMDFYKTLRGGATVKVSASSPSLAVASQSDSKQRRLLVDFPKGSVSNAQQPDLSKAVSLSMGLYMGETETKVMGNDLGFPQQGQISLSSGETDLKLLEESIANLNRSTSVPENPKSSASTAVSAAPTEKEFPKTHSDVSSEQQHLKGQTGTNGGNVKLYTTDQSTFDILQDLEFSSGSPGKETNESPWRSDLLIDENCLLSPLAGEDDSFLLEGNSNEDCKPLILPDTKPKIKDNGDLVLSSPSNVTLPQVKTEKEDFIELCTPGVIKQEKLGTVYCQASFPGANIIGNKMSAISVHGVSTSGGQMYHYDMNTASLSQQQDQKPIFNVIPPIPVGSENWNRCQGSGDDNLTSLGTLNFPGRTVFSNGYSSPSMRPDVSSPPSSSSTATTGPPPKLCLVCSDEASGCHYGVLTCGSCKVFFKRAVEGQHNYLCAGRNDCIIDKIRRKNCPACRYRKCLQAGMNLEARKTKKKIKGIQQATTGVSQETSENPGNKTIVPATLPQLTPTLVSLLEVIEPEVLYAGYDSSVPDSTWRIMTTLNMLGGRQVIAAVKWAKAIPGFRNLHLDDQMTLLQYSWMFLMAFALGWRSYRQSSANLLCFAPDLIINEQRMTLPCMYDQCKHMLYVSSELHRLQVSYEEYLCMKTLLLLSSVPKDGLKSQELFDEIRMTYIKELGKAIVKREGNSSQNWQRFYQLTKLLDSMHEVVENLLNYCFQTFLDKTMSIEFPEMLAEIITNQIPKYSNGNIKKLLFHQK

[7] = biological target: Glucocorticoid receptor (Homo sapiens) (UniProt P04150); assay: GR-EFC Redistribution (AID 451; calls by dose curve; further: potency means the concentration at half of the fitted maximal effect); settings: CHO-K1 GR-EFC translocation, beta-gal luminescence, 2 h
Procedure, shortened: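 Translocation of GR-ED fusion to nuclear EA restores b-gal, read by luminescence after 1 h room-temperature detection. Engineered CHO-K1 biosensor cells, 1,000/well, exposed 2 h at 37 C to titrations up to 46 uM final.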

[8] = biological target: Mitogen-activated protein kinase 10 (Mus musculus) (UniProt Q61831); assay: JNK3 AlphaScreen Assay (AID 530; active means well fitted curve in either direction with a large enough effect, not every such curve was filed as active;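 further: kinase came from lysate of stimulated human HepG2 cells; signal reports phosphorylation of biotinylated GST-cJun 1-79 at Ser73 with 10 µM ATP; on the % scale 0 is the no-effect control and ±100 the full control effect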); settings: JNK3 lysate, c-Jun phosphorylation; series mostly up to 57.1 µM
Procedure, shortened: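 Kinase buffer: 20 mM Tris-HCl pH 7.6, 10 mM MgCl2, 1 mM DTT, 0.1 mM Na3VO4, 0.01% Tween-20; ATP 10 uM. Substrate biotin-GST-cJun(1-79), enzyme from activated HepG2 lysates. Detection by Ser73 phospho-antibody AlphaScreen.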

[9] = biological target: 3',5'-cyclic-AMP phosphodiesterase 4B (Homo sapiens) (UniProt Q07343); assay: qHTS Assay for Inhibitors of PDE-IV (AID 607; active means well fitted activation curve with a large enough effect in the main read-out, with a control signal flat, not every such curve was filed as active; further: % of control where 0% means no effect); settings: HEK293 ACTOne CNG channel cells, membrane potential fluorescence; series mostly up to 22.9 µM
Sequence of 3',5'-cyclic-AMP phosphodiesterase 4B (Homo sapiens) (Q07343 whole entry, looked up): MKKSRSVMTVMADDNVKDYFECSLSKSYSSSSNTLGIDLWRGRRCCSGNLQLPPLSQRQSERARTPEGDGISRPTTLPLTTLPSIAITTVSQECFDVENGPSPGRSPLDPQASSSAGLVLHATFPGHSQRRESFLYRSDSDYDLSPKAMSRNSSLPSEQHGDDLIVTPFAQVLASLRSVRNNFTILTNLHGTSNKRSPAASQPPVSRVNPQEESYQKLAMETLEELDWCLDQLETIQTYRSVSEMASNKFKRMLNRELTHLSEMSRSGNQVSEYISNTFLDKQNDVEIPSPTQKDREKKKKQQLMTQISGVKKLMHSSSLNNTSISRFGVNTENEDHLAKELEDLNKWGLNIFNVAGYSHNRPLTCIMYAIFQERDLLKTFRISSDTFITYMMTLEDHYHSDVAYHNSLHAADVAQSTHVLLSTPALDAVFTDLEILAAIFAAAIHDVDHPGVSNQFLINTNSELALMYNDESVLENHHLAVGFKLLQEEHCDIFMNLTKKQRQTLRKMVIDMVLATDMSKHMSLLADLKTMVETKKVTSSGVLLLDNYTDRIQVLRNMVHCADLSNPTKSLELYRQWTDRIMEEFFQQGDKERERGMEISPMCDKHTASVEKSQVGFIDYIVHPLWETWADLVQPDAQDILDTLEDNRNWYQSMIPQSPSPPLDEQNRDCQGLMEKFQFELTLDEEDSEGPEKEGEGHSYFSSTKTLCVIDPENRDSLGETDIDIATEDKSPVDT
Procedure, shortened: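 ACTOne HEK293 cells carry a modified cAMP-gated CNG channel and express endogenous PDE4; plated 1000 cells/well, compounds up to 22.9 uM final. Membrane-potential dye fluorescence (ex 535/em 590) was read; parental cells received 10 uM forskolin + 100 uM RO 20-1724.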

[10] = biological target: Cytochrome P450 3A4 (Homo sapiens) (UniProt P08684); assay: qHTS Assay for Inhibitors and Substrates of Cytochrome P450 3A4 (AID 884); settings: recombinant CYP3A4, Luciferin-PPXE luminescence; series mostly up to 57.1 µM; further: nearly all actives have a fitted effect of over 50% in size; further: potency means the concentration at half of the fitted maximal effect
Sequence of Cytochrome P450 3A4 (Homo sapiens) (P08684 whole entry, looked up): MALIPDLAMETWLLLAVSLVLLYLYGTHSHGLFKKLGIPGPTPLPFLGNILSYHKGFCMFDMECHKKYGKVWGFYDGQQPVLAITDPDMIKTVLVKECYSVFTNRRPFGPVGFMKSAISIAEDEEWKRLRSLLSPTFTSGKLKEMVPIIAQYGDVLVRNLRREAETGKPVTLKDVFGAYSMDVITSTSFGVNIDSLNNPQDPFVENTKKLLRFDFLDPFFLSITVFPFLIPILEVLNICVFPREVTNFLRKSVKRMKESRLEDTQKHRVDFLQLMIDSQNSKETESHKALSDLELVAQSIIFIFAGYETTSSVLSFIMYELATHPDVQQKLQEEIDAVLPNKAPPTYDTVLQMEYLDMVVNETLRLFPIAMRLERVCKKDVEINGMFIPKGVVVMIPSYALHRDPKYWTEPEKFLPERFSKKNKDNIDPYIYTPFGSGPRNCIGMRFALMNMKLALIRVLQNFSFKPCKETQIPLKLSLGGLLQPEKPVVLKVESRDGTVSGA
Procedure, shortened: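 Luminescent readout of luciferin produced by CYP3A4 (20 nM) dealkylation of Luciferin-PPXE, 25 uM (its KM). NADPH-driven reaction ran 60 min at RT after 10 min compound preincubation; data scaled to 57 uM ketoconazole as 100% inhibition.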

[11] = biological target: Cytochrome P450 3A4 (Homo sapiens) (UniProt P08684); assay: qHTS Assay for Activators of Cytochrome P450 3A4 (AID 885); settings: recombinant CYP3A4, Luciferin-PPXE luminescence, 60 min; series mostly up to 57.1 µM; further: nearly all actives have a fitted effect of over 65% in size
Procedure, shortened: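 CYP3A4 activity: Luciferin-PPXE O-dealkylation, 25uM substrate, 200mM KPO4, RT throughout. Read-out is luciferase luminescence; higher values reflect activation.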

[12] = biological target: Cytochrome P450 2C19 (Homo sapiens) (UniProt P33261); assay: qHTS Assay for Inhibitors and Substrates of Cytochrome P450 2C19 (AID 899); settings: recombinant CYP2C19, luciferin-H EGE luminescence; series mostly up to 57.1 µM; further: potency means the concentration at half of the fitted maximal effect; nearly all actives have a fitted effect of over 60% in size
Sequence of Cytochrome P450 2C19 (Homo sapiens) (P33261 whole entry, looked up): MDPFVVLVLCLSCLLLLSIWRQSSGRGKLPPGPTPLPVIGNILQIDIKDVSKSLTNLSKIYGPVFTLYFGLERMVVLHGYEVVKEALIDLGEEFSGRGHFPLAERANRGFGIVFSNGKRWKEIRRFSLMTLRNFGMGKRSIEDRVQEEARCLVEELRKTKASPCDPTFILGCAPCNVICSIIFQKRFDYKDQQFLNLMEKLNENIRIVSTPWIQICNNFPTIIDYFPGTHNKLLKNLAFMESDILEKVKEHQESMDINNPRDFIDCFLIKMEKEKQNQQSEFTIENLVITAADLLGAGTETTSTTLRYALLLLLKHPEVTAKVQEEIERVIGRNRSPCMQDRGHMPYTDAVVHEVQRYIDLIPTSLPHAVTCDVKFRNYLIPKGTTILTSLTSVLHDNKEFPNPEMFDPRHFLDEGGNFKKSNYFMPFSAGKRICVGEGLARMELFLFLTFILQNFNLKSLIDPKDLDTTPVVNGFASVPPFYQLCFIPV
Procedure, shortened: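 5nM enzyme + 10uM Luciferin-H EGE (=KM), 50mM KPO4; cpd pin-transferred, 10 min 37C; NADPH regen, 60 min 37C; stopped w/ luciferin detection reagent, 20 min; luminescence. Normalized to 57uM ketoconazole (AC100).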

[13] = Confirmation and Secondary Assay for Modulators of Hemoglobin Beta Chain Splicing at IVS2 654 locus (AID 910); settings: HeLa EGFP-654 splicing reporter, GFP fluorescence, 48 h; series mostly up to 38.3 µM;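 further: HeLa cells stably carrying EGFP split by mutant beta-globin IVS2-654 intron; per-well total GFP intensity by laser scanning cytometry after 2-day treatment; % of control where 0% means no effect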
Procedure, shortened: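 Readout: per-well total peak green fluorescence (488 nm ex, 500–520 nm em) from objects 5–250 µm, reflecting correct splicing of an EGFP-654 reporter. Compounds were applied for 2 days at 37 °C to overnight-plated HeLa EGFP-654 cells; controls were DMSO and 500 nM IVS2-654 PNA.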

[14] = Confirmation and Secondary Assay for Modulators of Hemoglobin Beta Chain Splicing at IVS2 705 locus (AID 930); settings: HeLa EGFP-705 splicing reporter, GFP fluorescence, 48 h; series mostly up to 38.3 µM;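 further: HeLa cells stably expressing the EGFP-705 splicing reporter; GFP fluorescence per well restored by corrected splicing of the IVS2-705 intron in EGFP; % of control where 0% means no effect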
Procedure, shortened: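 Stable HeLa line with EGFP disrupted by mutant beta-globin intron 2 (705). Overnight attachment, then 2 days of compound at 37C, 5% CO2. Signal: peak GFP intensity summed over objects 5-250 µm.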

[15] = qHTS Assay for Lipid Storage Modulators (AID 1519; calls by dose curve); settings: Drosophila S3 cells, BODIPY lipid droplet/cell ratio, laser cytometry, cells loaded with oleic acid; for activity change, negative = inhibition: at 57.5 µM (top of the series)
Procedure, shortened: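 Cells seeded at 5,000 per well were treated with compounds over a concentration series and loaded with oleic acid (400 uM, as added). Lipid droplet fluorescence (488 nm excitation, 500-530 nm channel) was read by laser-scanning cytometry and normalized to 20 uM Triacsin C.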

[16] = biological target: Ubiquitin carboxyl-terminal hydrolase 1 (Homo sapiens) (UniProt O94782); assay: Inhibitors of USP1/UAF1: Pilot qHTS (AID 504865); settings: purified USP1/UAF1, Ub-rhodamine cleavage fluorescence; series mostly up to 54.9 µM;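 further: rhodamine fluorescence freed from ubiquitin-rhodamine substrate followed over time; top concentration of the series differs between compounds; on the % scale 0 is the no-effect control and ±100 the full control effect; nearly all actives have a fitted effect of over 35% in size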
Sequence of Ubiquitin carboxyl-terminal hydrolase 1 (Homo sapiens) (O94782 whole entry, looked up): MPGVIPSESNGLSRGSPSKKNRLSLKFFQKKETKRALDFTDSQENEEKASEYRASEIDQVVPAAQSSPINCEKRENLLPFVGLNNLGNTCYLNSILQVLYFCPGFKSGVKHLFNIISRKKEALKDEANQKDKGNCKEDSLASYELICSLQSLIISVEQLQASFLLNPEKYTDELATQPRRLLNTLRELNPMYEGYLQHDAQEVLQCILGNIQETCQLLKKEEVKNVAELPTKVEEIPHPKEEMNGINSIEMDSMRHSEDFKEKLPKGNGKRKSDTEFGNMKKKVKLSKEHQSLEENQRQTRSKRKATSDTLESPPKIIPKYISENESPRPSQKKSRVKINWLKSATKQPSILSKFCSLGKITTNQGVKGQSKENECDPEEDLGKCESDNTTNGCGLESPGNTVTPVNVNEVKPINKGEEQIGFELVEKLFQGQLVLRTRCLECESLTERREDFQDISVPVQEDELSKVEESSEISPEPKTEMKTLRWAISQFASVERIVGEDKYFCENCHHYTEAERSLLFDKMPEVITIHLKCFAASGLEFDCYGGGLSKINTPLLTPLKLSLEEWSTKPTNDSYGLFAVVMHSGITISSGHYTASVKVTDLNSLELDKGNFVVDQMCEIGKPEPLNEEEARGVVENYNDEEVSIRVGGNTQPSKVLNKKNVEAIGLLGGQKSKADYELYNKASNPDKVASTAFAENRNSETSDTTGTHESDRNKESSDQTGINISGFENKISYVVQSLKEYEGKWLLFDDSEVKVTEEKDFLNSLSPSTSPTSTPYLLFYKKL
Procedure, shortened: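 Enzyme-free wells gave the negative control, while test wells held 1nM USP1/UAF1 preincubated with compound for 15 min at room temperature. Ub-Rho at 150nM final started the reaction, and fluorescence at 480/540 nm was recorded kinetically.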

[17] = Primary qHTS for small molecule stabilizers of the endoplasmic reticulum resident proteome: Secreted ER Calcium Modulated Protein (SERCaMP) assay (AID 1508630); settings: SH-SY5Y GLuc-SERCaMP (Gaussia luciferase released on ER calcium loss) secretion, thapsigargin, luminescence; series mostly up to 38.4 µM; further: on the % scale 0 is the no-effect control and ±100 the full control effect
Procedure, shortened: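 The SH-SY5Y reporter protocol was run at 3 concentrations up to 38.3 uM (primary) or 11 concentrations (follow-up): 16 h compound, 100 nM thapsigargin for 4 h, then extracellular luciferase luminescence.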

[18] = qHTS Assay for Identification of Small Molecule Agonists for Hypoxia Response Element Signaling Pathway (AID 914; active means well fitted activation curve with a large enough effect in the signal ratio, with a control signal flat, not every such curve was filed as active; the % refers to the signal ratio; further: % of control where 0% means no effect); settings: ME-180 (cervical carcinoma) HRE-bla reporter, beta-lactamase ratio, CoCl2, 17 h; activation: stronger effect = higher value
Procedure, shortened: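 Reporter activity (beta-lactamase, CCF4 460nm/530nm ratio) in HRE-bla ME-180 cells is recorded after 17 h compound exposure with EC50 CoCl2 at 37 degrees Celsius. AC50 values come from titration data.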

[19] = measured here: cell count channel max response
[20] = measured here: lipid channel max response

COc1ccccc1-c1cncnc1NCCc1cnc[nH]1
12.9%: max response [15, 19]
26.1%: max response [15, 20]
active: Potency [3] 1.26 µM | Potency [10] 0.398 µM | Potency [12] 0.0794 µM
inactive: Potency [1] > 11.4 µM | activity change, negative = inhibition [2] 1.24% | activity change, negative = inhibition [4] 3.21% | activity, negative = inhibition [5] -11.6% | Potency [6] > 46 µM | Potency [7] > 46 µM | outcome [8] | Potency [9] | Potency [11] | outcome [13] | outcome [14] | activity change, negative = inhibition [15] 11.3% | Potency [16] | Potency [17]

Cc1cnc(CNc2ncncc2-c2ccc(C(=O)N(C)C)cc2)cn1
28.5%: max response [15, 20]
16%: max response [15, 19]
active: Potency [3] 20 µM
inactive: Potency [1] > 11.4 µM | activity change, negative = inhibition [2] 5.94% | activity change, negative = inhibition [4] 2.85% | activity, negative = inhibition [5] 9.42% | Potency [6] > 46 µM | Potency [7] > 46 µM | outcome [8] | Potency [9] | Potency [11] | outcome [13] | activation [18] 0.757% | outcome [14] | activity change, negative = inhibition [15] 10.8% | Potency [16] | Potency [17]

CN1CCN(c2cc(-c3ccccc3C(F)(F)F)ncn2)CC1
20.3%: max response [15, 19]
inactive: Potency [1] > 11.4 µM | activity change, negative = inhibition [2] 8.33% | activity change, negative = inhibition [4] -29.9% | activity, negative = inhibition [5] 8.15% | Potency [6] > 46 µM | Potency [7] > 46 µM | outcome [8] | Potency [9] | outcome [13] | outcome [14] | activity change, negative = inhibition [15] 9.46% | Potency [16] | Potency [17]
26.3%: max response [15, 20]
active: Potency [3] 12.6 µM

CN(C)Cc1ccccc1-c1cc(Nc2ccccc2)ncn1
inactive: Potency [1] > 11.4 µM | activity change, negative = inhibition [2] 1.09% | activity change, negative = inhibition [4] -10.2% | activity, negative = inhibition [5] 9.68% | Potency [6] > 46 µM | Potency [7] > 46 µM | outcome [8] | Potency [9] | outcome [13] | outcome [14] | activity change, negative = inhibition [15] 4.87% | Potency [16] | Potency [17]
12.4%: max response [15, 20]
active: Potency [3] 15.8 µM
5.64%: max response [15, 19]

CN(C)c1ccnc(-c2ccccc2C(F)(F)F)n1
inactive: Potency [1] > 11.4 µM | activity change, negative = inhibition [2] 24.2% | activity change, negative = inhibition [4] 6.88% | activity, negative = inhibition [5] 1.29% | Potency [6] > 46 µM | Potency [7] > 46 µM | outcome [8] | Potency [9] | Potency [10] | outcome [13] | outcome [14] | activity change, negative = inhibition [15] 5.14% | Potency [16] | Potency [17]
18.9%: max response [15, 20]
11.7%: max response [15, 19]
active: Potency [3] 7.94 µM
